From article PMC7862700, “An all-to-all approach to the identification of sequence-specific readers for epigenetic DNA modifications on cytosine”

Assays:
Test in all cases: DAPPL (digital affinity profiling via proximity ligation, sequencing); 10 mM Tris-HCl pH 7.5, 50 mM NaCl, 1 mM DTT, 4% glycerol, room temperature, 30 min; GST-TFs on glutathione beads, 16-mer random dsDNA library, 0.1% formaldehyde crosslink after washing; high values mean tight binding
FLI1 = molecular target: T1, FLI1 (Homo sapiens, UniProt Q01543 1-452); conditions: protein: recombinant; tags: N-terminal GST; dsDNA, one strand shown
T1 sequence: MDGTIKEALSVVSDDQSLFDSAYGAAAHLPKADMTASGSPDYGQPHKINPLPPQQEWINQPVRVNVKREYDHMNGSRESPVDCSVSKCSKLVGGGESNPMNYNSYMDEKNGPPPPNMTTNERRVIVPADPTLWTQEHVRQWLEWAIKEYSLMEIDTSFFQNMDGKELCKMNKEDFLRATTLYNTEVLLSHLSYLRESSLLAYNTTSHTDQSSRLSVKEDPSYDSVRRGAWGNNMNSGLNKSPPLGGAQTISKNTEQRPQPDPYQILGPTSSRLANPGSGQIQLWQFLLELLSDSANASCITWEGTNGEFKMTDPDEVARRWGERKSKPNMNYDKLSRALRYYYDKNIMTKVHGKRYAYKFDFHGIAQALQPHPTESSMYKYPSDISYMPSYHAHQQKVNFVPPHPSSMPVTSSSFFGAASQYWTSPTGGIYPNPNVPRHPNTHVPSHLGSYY
How it was run: (§1)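 Beads coated with glutathione captured GST-fused human transcription factors that had been expressed in yeast, and the factors were then given DNA barcodes and pooled with a tag-only sample. The pools were incubated with 200 nmole of a random double-stranded 16-mer DNA library in Tris/NaCl/DTT/glycerol buffer for 30 min at room temperature, washed, crosslinked with 0.1% formaldehyde and proximity-ligated with BsaI/T4 ligase at 37 °C for 1 h. PCR amplification and Illumina NextSeq500 sequencing came last. Binding signal is each hexamer's read frequency for a factor divided by its frequency for the tag-only sample.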

ELK1 = molecular target: T2, ELK1 (Homo sapiens, UniProt P19419 1-428); conditions: protein: recombinant; tags: N-terminal GST; dsDNA, one strand shown
T2 sequence: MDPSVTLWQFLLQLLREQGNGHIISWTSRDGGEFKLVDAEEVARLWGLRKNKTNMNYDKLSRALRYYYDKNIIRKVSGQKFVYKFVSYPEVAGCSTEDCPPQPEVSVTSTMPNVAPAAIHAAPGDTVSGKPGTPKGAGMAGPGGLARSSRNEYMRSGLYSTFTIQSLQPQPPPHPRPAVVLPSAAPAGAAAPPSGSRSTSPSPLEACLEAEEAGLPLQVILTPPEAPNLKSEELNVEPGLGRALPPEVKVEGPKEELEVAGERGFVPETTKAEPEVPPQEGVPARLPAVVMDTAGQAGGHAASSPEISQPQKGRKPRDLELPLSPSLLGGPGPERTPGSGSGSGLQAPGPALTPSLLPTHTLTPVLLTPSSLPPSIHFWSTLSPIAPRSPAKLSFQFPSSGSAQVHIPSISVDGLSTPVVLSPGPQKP
How it was run: as §1

GABPA = molecular target: T3, GABPA (Homo sapiens, UniProt Q06546 1-454); conditions: protein: recombinant; tags: N-terminal GST; dsDNA, one strand shown
T3 sequence: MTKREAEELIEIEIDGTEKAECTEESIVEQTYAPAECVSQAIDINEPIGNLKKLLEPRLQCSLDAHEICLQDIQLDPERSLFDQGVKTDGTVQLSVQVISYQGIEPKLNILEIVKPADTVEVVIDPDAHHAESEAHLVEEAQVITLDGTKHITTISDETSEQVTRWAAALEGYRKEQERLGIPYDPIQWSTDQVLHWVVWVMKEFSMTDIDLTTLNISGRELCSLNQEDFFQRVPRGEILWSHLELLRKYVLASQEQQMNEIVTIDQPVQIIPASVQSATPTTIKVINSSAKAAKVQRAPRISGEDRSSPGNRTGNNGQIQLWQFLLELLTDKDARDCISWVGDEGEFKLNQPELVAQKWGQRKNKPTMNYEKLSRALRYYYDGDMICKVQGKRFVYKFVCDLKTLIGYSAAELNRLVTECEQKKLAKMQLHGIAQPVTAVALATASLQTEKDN
How it was run: as §1

ERG = molecular target: T4, ERG (Homo sapiens, UniProt P11308 1-479); conditions: protein: recombinant; tags: N-terminal GST; dsDNA, one strand shown
T4 sequence: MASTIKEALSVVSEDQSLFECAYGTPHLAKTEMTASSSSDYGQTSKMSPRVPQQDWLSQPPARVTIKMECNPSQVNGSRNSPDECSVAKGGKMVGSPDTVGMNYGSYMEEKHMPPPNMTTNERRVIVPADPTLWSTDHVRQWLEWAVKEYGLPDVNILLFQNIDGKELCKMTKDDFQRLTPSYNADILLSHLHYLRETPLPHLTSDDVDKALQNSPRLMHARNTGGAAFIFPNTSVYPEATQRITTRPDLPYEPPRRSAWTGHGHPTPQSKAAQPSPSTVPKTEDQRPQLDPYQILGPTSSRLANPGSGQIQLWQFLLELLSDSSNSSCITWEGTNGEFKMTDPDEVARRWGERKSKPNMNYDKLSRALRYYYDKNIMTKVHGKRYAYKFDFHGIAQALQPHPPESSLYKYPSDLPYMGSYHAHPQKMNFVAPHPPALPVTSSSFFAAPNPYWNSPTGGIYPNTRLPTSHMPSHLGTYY
How it was run: as §1

ELF1 = ELF1 (Homo sapiens, UniProt P32519 1-619); conditions: protein: recombinant; tags: N-terminal GST; dsDNA, one strand shown
Sequence of ELF1 (P32519 whole entry): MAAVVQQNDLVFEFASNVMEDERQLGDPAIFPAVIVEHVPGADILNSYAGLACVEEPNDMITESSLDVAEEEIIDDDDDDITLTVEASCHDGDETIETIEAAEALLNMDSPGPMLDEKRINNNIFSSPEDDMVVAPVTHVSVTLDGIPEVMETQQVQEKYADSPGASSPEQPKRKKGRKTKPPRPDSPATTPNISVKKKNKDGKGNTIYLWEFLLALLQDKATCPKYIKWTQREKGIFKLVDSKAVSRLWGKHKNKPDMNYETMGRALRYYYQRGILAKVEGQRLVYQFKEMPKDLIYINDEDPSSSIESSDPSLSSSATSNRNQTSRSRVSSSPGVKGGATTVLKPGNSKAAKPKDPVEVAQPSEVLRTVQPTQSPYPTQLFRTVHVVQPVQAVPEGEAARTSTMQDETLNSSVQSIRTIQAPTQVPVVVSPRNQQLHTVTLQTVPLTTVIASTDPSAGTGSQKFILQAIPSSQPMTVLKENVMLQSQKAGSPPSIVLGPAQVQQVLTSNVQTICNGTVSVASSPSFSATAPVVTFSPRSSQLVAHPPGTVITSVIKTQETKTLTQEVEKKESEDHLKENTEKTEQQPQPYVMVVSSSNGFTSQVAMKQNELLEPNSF
How it was run: as §1

EHF = molecular target: T5, EHF (Homo sapiens, UniProt Q9NZC4 1-300); conditions: protein: recombinant; tags: N-terminal GST; dsDNA, one strand shown
T5 sequence: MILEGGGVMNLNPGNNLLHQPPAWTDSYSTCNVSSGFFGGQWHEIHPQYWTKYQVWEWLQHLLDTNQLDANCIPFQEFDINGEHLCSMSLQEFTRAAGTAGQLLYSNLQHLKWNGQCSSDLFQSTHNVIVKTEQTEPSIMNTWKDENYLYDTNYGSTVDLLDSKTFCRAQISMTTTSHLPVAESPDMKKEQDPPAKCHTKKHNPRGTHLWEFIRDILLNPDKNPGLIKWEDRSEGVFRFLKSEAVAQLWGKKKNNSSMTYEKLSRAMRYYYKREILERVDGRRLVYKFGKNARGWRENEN
How it was run: as §1

SPI1 = SPI1 (Homo sapiens, UniProt P17947 1-270); conditions: protein: recombinant; tags: N-terminal GST; dsDNA, one strand shown
How it was run: as §1

SPIB = SPIB (Homo sapiens, UniProt Q01892 1-262); conditions: protein: recombinant; tags: N-terminal GST; dsDNA, one strand shown
Sequence of SPIB (Q01892 whole entry): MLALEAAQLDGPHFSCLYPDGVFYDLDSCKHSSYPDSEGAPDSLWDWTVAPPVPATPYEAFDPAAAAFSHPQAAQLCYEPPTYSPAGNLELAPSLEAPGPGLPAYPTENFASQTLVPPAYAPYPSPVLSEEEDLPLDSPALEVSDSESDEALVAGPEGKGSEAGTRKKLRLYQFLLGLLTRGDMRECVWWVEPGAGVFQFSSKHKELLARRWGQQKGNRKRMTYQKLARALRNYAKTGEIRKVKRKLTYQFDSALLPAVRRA
How it was run: as §1

ELK3 = molecular target: T6, ELK3 (Homo sapiens, UniProt P41970 1-407); conditions: protein: recombinant; tags: N-terminal GST; dsDNA, one strand shown
T6 sequence: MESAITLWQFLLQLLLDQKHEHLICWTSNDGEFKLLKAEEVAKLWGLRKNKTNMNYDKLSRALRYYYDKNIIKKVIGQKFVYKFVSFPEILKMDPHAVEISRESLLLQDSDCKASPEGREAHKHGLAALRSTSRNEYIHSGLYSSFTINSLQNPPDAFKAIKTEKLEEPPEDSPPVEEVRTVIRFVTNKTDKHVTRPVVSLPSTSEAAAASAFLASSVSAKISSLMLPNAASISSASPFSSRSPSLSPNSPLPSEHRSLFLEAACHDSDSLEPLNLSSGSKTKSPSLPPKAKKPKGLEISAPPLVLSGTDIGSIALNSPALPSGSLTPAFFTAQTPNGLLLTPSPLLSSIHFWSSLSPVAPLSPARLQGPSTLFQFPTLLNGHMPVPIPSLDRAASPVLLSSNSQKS
How it was run: as §1

FEV = molecular target: T7, FEV (Homo sapiens, UniProt Q99581 1-238); conditions: protein: recombinant; tags: N-terminal GST; dsDNA, one strand shown
T7 sequence: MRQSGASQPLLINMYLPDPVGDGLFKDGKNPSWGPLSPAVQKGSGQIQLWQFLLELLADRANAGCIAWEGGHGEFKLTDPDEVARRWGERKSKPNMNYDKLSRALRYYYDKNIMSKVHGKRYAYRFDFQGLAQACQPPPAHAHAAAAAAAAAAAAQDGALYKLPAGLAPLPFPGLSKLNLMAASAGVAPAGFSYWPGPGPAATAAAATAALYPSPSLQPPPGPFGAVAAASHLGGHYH
How it was run: as §1

ETV5 = ETV5 (Homo sapiens, UniProt P41161 1-510); conditions: protein: recombinant; tags: N-terminal GST; dsDNA, one strand shown
Sequence of ETV5 (P41161 whole entry): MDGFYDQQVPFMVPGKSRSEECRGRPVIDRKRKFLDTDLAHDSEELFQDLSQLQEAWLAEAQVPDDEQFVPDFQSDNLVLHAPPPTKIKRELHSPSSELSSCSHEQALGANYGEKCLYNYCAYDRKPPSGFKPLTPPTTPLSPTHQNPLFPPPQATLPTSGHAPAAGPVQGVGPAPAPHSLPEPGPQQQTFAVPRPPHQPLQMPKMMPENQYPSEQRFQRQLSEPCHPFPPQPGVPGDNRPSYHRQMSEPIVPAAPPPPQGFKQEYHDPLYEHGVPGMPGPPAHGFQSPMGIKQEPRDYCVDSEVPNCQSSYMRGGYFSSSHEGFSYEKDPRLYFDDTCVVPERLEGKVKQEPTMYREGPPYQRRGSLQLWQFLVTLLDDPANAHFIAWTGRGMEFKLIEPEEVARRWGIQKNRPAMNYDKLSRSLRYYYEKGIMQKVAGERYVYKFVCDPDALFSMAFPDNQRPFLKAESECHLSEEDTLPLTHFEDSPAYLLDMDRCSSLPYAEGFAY
How it was run: as §1

HSF1 = HSF1 (Homo sapiens, UniProt Q00613 1-529); conditions: protein: recombinant; tags: N-terminal GST; chain copies: 3; dsDNA, one strand shown
Sequence of HSF1 (Q00613 whole entry): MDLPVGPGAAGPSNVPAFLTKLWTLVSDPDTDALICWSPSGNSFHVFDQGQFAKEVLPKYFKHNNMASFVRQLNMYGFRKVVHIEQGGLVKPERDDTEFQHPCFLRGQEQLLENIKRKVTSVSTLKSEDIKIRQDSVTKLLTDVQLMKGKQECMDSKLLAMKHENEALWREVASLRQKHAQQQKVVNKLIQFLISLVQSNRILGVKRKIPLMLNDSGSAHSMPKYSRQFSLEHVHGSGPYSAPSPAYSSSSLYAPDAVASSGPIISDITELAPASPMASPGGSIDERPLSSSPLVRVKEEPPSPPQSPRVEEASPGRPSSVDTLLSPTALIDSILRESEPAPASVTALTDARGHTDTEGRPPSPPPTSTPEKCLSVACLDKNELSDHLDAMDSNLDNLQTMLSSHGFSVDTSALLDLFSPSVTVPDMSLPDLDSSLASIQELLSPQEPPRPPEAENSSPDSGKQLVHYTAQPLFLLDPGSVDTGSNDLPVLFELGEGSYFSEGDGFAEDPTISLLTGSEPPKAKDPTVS
How it was run: as §1

SPIC = molecular target: T8, SPIC (Homo sapiens, UniProt Q8N5J4 1-248); conditions: protein: recombinant; tags: N-terminal GST; dsDNA, one strand shown
T8 sequence: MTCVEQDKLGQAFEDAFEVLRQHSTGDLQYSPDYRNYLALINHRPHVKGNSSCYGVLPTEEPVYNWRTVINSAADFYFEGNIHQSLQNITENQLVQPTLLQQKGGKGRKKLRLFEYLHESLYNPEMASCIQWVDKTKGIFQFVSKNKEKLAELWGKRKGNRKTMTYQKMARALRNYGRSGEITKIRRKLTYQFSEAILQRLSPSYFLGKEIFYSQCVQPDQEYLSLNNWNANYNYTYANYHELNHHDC
How it was run: as §1

ELF4 = ELF4 (Homo sapiens, UniProt Q99607 1-663); conditions: protein: recombinant; tags: N-terminal GST; dsDNA, one strand shown
Sequence of ELF4 (Q99607 whole entry): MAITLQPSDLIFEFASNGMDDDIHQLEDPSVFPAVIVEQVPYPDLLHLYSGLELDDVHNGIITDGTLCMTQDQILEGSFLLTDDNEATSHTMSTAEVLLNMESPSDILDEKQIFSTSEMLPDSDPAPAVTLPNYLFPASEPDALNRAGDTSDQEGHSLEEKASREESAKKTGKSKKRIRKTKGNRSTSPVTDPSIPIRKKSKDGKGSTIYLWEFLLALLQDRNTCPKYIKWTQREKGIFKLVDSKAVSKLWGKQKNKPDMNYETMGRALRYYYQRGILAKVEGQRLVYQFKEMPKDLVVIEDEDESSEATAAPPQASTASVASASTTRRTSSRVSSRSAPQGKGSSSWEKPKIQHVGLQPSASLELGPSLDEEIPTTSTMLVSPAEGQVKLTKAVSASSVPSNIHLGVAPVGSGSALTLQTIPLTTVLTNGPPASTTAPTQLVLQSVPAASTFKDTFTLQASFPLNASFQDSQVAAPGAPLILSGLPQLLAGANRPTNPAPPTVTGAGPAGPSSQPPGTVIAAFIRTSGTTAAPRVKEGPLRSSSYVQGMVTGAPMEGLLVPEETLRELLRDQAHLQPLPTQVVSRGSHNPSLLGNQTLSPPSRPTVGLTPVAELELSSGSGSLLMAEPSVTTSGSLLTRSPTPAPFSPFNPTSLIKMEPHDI
How it was run: as §1

ELK4 = molecular target: T9, ELK4 (Homo sapiens, UniProt P28324-2 1-405); conditions: protein: recombinant; tags: N-terminal GST; dsDNA, one strand shown
T9 sequence: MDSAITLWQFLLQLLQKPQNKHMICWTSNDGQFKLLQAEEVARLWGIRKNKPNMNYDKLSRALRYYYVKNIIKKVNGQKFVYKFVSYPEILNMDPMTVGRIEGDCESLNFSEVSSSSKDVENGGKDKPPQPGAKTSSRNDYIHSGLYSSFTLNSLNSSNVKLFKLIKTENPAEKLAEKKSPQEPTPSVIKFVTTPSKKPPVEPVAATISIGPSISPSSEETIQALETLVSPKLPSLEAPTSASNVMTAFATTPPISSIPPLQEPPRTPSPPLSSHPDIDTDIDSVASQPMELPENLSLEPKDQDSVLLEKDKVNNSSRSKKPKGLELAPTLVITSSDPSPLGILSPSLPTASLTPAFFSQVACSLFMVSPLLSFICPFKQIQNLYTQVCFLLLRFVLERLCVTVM
How it was run: as §1

ETV2 = molecular target: T10, ETV2 (Homo sapiens, UniProt O00321 1-342); conditions: protein: recombinant; tags: N-terminal GST; dsDNA, one strand shown
T10 sequence: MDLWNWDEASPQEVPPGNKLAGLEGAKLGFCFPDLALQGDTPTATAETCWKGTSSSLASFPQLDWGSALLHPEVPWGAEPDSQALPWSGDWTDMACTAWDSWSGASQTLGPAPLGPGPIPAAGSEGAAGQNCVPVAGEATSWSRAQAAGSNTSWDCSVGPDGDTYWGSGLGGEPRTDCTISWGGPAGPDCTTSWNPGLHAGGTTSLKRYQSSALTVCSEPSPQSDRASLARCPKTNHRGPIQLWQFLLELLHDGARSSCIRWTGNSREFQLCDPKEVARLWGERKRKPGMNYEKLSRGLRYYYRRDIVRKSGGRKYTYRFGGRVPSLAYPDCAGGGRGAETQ
How it was run: as §1

ELF3 = molecular target: T11, ELF3 (Homo sapiens, UniProt P78545 1-371); conditions: protein: recombinant; tags: N-terminal GST; dsDNA, one strand shown
T11 sequence: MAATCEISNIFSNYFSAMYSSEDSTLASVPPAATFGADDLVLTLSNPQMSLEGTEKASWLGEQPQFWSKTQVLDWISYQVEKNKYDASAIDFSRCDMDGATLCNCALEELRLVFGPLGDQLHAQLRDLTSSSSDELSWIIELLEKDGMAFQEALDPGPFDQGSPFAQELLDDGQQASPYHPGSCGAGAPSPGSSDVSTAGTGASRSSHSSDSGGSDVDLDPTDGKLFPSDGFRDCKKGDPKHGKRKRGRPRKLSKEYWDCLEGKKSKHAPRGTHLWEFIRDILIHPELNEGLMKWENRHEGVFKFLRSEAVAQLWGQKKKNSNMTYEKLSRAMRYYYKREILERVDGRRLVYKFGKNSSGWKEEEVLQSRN
How it was run: as §1

CRX = CRX (Homo sapiens, UniProt O43186 1-299); conditions: protein: recombinant; tags: N-terminal GST; dsDNA, one strand shown
Sequence of CRX (O43186 whole entry): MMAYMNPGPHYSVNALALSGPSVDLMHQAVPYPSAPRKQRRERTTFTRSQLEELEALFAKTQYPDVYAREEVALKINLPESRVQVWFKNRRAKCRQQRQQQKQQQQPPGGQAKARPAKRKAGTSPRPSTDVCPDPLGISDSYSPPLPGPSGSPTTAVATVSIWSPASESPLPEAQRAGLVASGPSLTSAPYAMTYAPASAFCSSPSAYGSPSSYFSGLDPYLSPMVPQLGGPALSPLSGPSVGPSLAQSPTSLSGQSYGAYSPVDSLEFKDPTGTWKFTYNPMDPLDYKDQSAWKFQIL
How it was run: as §1

ETV1 = ETV1 (Homo sapiens, UniProt P50549 1-477); conditions: protein: recombinant; tags: N-terminal GST; dsDNA, one strand shown
Sequence of ETV1 (P50549 whole entry): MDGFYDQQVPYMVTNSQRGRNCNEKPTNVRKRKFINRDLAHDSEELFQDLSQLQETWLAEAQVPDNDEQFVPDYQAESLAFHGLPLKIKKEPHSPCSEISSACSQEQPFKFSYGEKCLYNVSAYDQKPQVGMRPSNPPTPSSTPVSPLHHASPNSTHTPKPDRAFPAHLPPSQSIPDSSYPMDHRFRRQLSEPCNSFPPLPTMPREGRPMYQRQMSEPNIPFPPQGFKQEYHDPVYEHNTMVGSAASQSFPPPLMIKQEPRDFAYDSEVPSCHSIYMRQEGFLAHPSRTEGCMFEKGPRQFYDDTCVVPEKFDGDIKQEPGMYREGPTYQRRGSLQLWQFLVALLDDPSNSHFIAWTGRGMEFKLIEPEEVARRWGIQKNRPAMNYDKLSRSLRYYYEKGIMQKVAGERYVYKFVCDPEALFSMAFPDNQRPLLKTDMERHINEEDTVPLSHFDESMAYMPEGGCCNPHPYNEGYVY
How it was run: as §1

ATCCGG
binding signal (FLI1): 2.65 fold enrichment (6-mer frequency, TF over GST control)
binding signal (ELK1): 2.59 fold enrichment (6-mer frequency, TF over GST control)
binding signal (GABPA): 2.37 fold enrichment (6-mer frequency, TF over GST control)
binding signal (ERG): 3.22 fold enrichment (6-mer frequency, TF over GST control)
binding signal (ELF1): 2.29 fold enrichment (6-mer frequency, TF over GST control)
binding signal (EHF): 2.65 fold enrichment (6-mer frequency, TF over GST control)
binding signal (SPI1): 2.37 fold enrichment (6-mer frequency, TF over GST control)
binding signal (SPIB): 2.77 fold enrichment (6-mer frequency, TF over GST control)
binding signal (ELK3): 2.66 fold enrichment (6-mer frequency, TF over GST control)
binding signal (FEV): 4.68 fold enrichment (6-mer frequency, TF over GST control)
binding signal (ETV5): 2.87 fold enrichment (6-mer frequency, TF over GST control)
binding signal (HSF1): 1.31 fold enrichment (6-mer frequency, TF over GST control)
binding signal (SPIC): 2.35 fold enrichment (6-mer frequency, TF over GST control)
binding signal (ELF4): 2.17 fold enrichment (6-mer frequency, TF over GST control)
binding signal (ELK4): 2.1 fold enrichment (6-mer frequency, TF over GST control)
binding signal (ETV2): 2.6 fold enrichment (6-mer frequency, TF over GST control)
binding signal (ELF3): 2.31 fold enrichment (6-mer frequency, TF over GST control)
binding signal (CRX): 1.48 fold enrichment (6-mer frequency, TF over GST control)
binding signal (ETV1): 2.66 fold enrichment (6-mer frequency, TF over GST control)
